{"source": "the antibiotic and cytotoxicity screens of Wong et al. (2023)", "note": "In all, about 39,000 compounds went through this assay and about 3,300 (8.5%) were called active. Many of the other results were omitted from the sample, so actives are more common in it than they were."}
{"tested_on": "HepG2", "experiment": "cytotoxicity call (relative viability < 0.9)", "details": "10 µM"}
{"smiles": "C[C@@H]1CN([C@H](C)CO)C(=O)c2c(c3ccccc3n2C)-c2ccccc2CO[C@H]1CN(C)Cc1ccc(Cl)c(Cl)c1", "cytotoxicity call": "inactive"}
{"smiles": "C[C@@H]1CN([C@@H](C)CO)C(=O)c2cccc(NC(=O)Nc3ccc(F)cc3)c2O[C@H]1CN(C)Cc1ccc(C(=O)Nc2ccccc2N)cc1", "cytotoxicity call": "inactive"}
{"smiles": "C[C@H]1CCCCO[C@@H](CN(C)S(=O)(=O)c2ccc(F)cc2)[C@@H](C)CN([C@@H](C)CO)C(=O)c2cc(NC(=O)CCC(F)(F)F)ccc2O1", "cytotoxicity call": "inactive"}
{"smiles": "COC(=O)[C@@H](Cc1ccccc1)N[C@H](/C=C/C1CC1)[C@@H](O)CCn1cc(-c2ccc(C(=O)NO)cc2)nn1", "cytotoxicity call": "active"}
{"smiles": "C[C@@H]1CN([C@H](C)CO)C(=O)c2cc(NC(=O)Cc3cn(C)c4ccccc34)ccc2O[C@@H]1CN(C)Cc1ccc(C(F)(F)F)cc1", "cytotoxicity call": "active"}
{"smiles": "C[C@@H]1CCCCO[C@H](CN(C)S(=O)(=O)c2ccc(Cl)cc2)[C@@H](C)CN([C@H](C)CO)C(=O)c2cc(NS(=O)(=O)c3cccs3)ccc2O1", "cytotoxicity call": "inactive"}
{"smiles": "COc1nc(N)nc2c1ncn2[C@@H]1O[C@H](CO)[C@@H](O)[C@@H]1O", "cytotoxicity call": "inactive"}
{"smiles": "COc1ccc(S(=O)(=O)N(C)C[C@H]2OCc3cn(nn3)CCCC(=O)N([C@H](C)CO)C[C@@H]2C)cc1", "cytotoxicity call": "inactive"}
{"smiles": "OCc1cccc(CO)c1F", "cytotoxicity call": "inactive"}
{"smiles": "COc1ccc(S(=O)(=O)Nc2ccc3c(c2)C(=O)N([C@H](C)CO)C[C@H](C)[C@H](CN(C)C(=O)Nc2ccc(C(F)(F)F)cc2)OCCCC[C@@H](C)O3)cc1", "cytotoxicity call": "inactive"}
{"smiles": "CS(=O)(=O)NCc1nnnn1-c1ccc(F)c(F)c1", "cytotoxicity call": "inactive"}
{"smiles": "C[C@@H]1CN([C@H](C)CO)C(=O)Cc2cc(NC(=O)CCN3CCOCC3)ccc2O[C@@H]1CN(C)CC1CC1", "cytotoxicity call": "inactive"}
{"smiles": "C[C@@H]1CCCCO[C@@H](CN(C)CC2CCCCC2)[C@H](C)CN([C@H](C)CO)C(=O)c2cc(NC(=O)NC3CCCCC3)ccc2O1", "cytotoxicity call": "inactive"}
{"smiles": "N[C@H](CO)C(=O)O", "cytotoxicity call": "inactive"}
{"smiles": "C[C@@H](NC(=O)C[C@@H]1C=C[C@H](NC(=O)CN2CCOCC2)[C@H](CO)O1)c1ccccc1", "cytotoxicity call": "inactive"}
{"smiles": "O=c1n(-c2ccccc2)c(=O)n2n1CC(COc1ccccc1)=C1[C@@H](CCc3ccccc3)OB(O)C[C@@H]12", "cytotoxicity call": "inactive"}
{"smiles": "C[C@H](CO)N1C[C@H](C)[C@@H](CN(C)C(=O)C2CCOCC2)Oc2ncc(C#CCc3ccccc3)cc2C1=O", "cytotoxicity call": "inactive"}
{"smiles": "C[C@@H]1CN([C@H](C)CO)C(=O)c2cccc(NC(=O)Nc3ccc(F)cc3)c2O[C@@H]1CN(C)CC1CCCCC1", "cytotoxicity call": "inactive"}
{"smiles": "NCCCCCCNC(=O)[C@H]1C[C@H]2C(=O)N[C@@H](CCCCN)C(=O)N2[C@H]1c1ccc(O)cc1", "cytotoxicity call": "inactive"}
{"smiles": "C[C@H]1CN([C@@H](C)CO)C(=O)c2cc(NC(=O)CCCCCC(=O)Nc3ccccc3N)ccc2O[C@@H]1CN(C)CC1CCCCC1", "cytotoxicity call": "inactive"}
{"smiles": "C[C@@H]1CCCCO[C@@H](CN(C)CC2CCCCC2)[C@@H](C)CN([C@H](C)CO)C(=O)c2cc(NC(=O)Nc3ccc(C(F)(F)F)cc3)ccc2O1", "cytotoxicity call": "active"}
{"smiles": "C[C@H](CO)N1C[C@H](C)[C@@H](CN(C)S(=O)(=O)c2ccc(Cl)cc2)Oc2ccc(NS(C)(=O)=O)cc2CC1=O", "cytotoxicity call": "inactive"}
{"smiles": "CC(C)NC(=O)Nc1ccc2c(c1)C(=O)N([C@@H](C)CO)C[C@H](C)[C@@H](CN(C)Cc1ccc(C(F)(F)F)cc1)OCCCC[C@@H](C)O2", "cytotoxicity call": "active"}
{"smiles": "COc1ccccc1S(=O)(=O)N[C@@H]1C=C[C@@H](CC(=O)N2CCN(C)CC2)O[C@@H]1CO", "cytotoxicity call": "inactive"}
{"smiles": "C[C@H](CO)N1C[C@H](C)[C@H](CN(C)S(=O)(=O)c2ccc(Cl)cc2)OCCCC[C@H](C)Oc2ccc(NC(=O)c3ccccc3)cc2C1=O", "cytotoxicity call": "inactive"}
{"smiles": "CN(C)CCOC(c1ccccc1)c1ccccc1.Cl", "cytotoxicity call": "inactive"}
{"smiles": "Cc1noc(C)c1S(=O)(=O)Nc1ccc2c(c1)CC(=O)N([C@@H](C)CO)C[C@@H](C)[C@@H](CN(C)Cc1ccc(-c3ccccc3)cc1)O2", "cytotoxicity call": "inactive"}
{"smiles": "C[C@@H]1CN([C@@H](C)CO)C(=O)c2cc(NC(=O)Nc3ccc(C(F)(F)F)cc3)ccc2O[C@H]1CN(C)Cc1ccncc1", "cytotoxicity call": "active"}
{"smiles": "C[C@H](CO)N1C[C@H](C)[C@@H](CN(C)C(=O)Nc2ccc3c(c2)OCO3)Oc2ncc(-c3ccncc3)cc2C1=O", "cytotoxicity call": "inactive"}
{"smiles": "c1cc[n+](C[n+]2ccccc2)cc1", "cytotoxicity call": "inactive"}
{"smiles": "C[C@@H]1CN([C@@H](C)CO)C(=O)c2cc(NC(=O)Nc3ccc(C(F)(F)F)cc3)ccc2O[C@@H](C)CCCCO[C@@H]1CN(C)Cc1ccccc1", "cytotoxicity call": "active"}
{"smiles": "C[C@@H]1CN([C@H](C)CO)S(=O)(=O)c2ccc(/C=C/c3ccccc3)cc2O[C@H]1CN(C)C(=O)Nc1cc(F)ccc1F", "cytotoxicity call": "inactive"}
{"smiles": "C[C@H](CO)N1C[C@H](C)[C@H](CN(C)S(C)(=O)=O)Oc2ccc(NS(=O)(=O)c3ccc(Cl)cc3)cc2C1=O", "cytotoxicity call": "inactive"}
{"smiles": "O=C(N[C@H](c1ccc(Cl)cc1)c1ccsc1)C1CCN(Cc2ccc(Oc3ccccc3)cc2)CC1", "cytotoxicity call": "inactive"}
{"smiles": "CN(CCN)C1CCCCC1", "cytotoxicity call": "inactive"}
{"smiles": "COc1cccc(NC(=O)N[C@@H]2CC[C@H](CC(=O)N3CCN(C)CC3)O[C@H]2CO)c1", "cytotoxicity call": "inactive"}
{"smiles": "COc1ccc(CN(C)C[C@@H]2OCCCC[C@H](C)Oc3ccc(NC(=O)Nc4ccc(F)cc4)cc3C(=O)N([C@H](C)CO)C[C@@H]2C)cc1", "cytotoxicity call": "active"}
{"smiles": "CC1(C)CC(NC(=O)c2ccc(Cl)c(S(=O)(=O)N(Cc3ccccc3)c3ccccc3)c2)CC(C)(C)N1", "cytotoxicity call": "active"}
{"smiles": "COc1c(C)cc(-c2cc3c(c(CCc4ccccc4)n2)[Si](C(C)C)(C(C)C)O[C@H]3c2ccccc2)cc1C", "cytotoxicity call": "inactive"}
{"smiles": "COc1nc2ccc(Br)cc2cc1[C@@H](c1ccccc1)[C@@](O)(CCN(C)C)c1cccc2ccccc12", "cytotoxicity call": "inactive"}
{"smiles": "C[C@@H]1CN([C@H](C)CO)C(=O)c2cc(NC(=O)Nc3ccc(C(F)(F)F)cc3)ccc2O[C@@H]1CN(C)Cc1ccc(C(=O)O)cc1", "cytotoxicity call": "inactive"}
{"smiles": "C[C@H](CO)N1C[C@H](C)[C@H](CN(C)Cc2ccc(Cl)c(Cl)c2)Oc2ccc(NC(=O)CCC(F)(F)F)cc2CC1=O", "cytotoxicity call": "inactive"}
{"smiles": "C[C@@H]1CN([C@H](C)CO)C(=O)Cc2cc(NC(=O)Nc3ccc(F)cc3)ccc2O[C@@H]1CN(C)Cc1ccc(Cl)c(Cl)c1", "cytotoxicity call": "active"}
{"smiles": "O/N=C/c1ccc2ccccc2c1", "cytotoxicity call": "inactive"}
